# Out of some 39,000 compounds screened, about 3,300 (8.5%) were called active. The full list was thinned out, with actives kept by preference.
# Test system: HepG2
# Test: cytotoxicity call (relative viability < 0.9)
# Settings: 10 µM
row,Structure (SMILES),cytotoxicity call
1,C[C@@H]1CN([C@@H](C)CO)C(=O)Cc2cc(NC(=O)CCC(F)(F)F)ccc2O[C@H]1CN(C)Cc1ccc(C(=O)Nc2ccccc2N)cc1,inactive
2,COc1ccc(NC(=O)N[C@@H]2CC[C@H](CCNC(=O)CN3CCOCC3)O[C@@H]2CO)cc1,inactive
3,COCC(=O)N1C[C@H](C)[C@H](OC)CN(C)C(=O)c2cc(NC(=O)Nc3ccccc3)ccc2OC[C@H]1C,inactive
4,COc1ccc(NC(=O)Nc2ccc3c(c2)C(=O)N([C@H](C)CO)C[C@H](C)[C@@H](CN(C)S(=O)(=O)c2ccccc2)OCCCC[C@@H](C)O3)cc1,inactive
5,C[C@H](CO)N1C[C@H](C)[C@H](CN(C)C(=O)Nc2ccccc2)Oc2ccc(NC(=O)CCN3CCOCC3)cc2C1=O,inactive
6,COc1ccc([Si](C)(C)[C@@H]2[C@@H](CC(=O)N(CCO)Cc3ccccc3)O[C@]3(C(=O)N(Cc4cccc(N5CCC5=O)c4)c4ccccc43)[C@H]2C)cc1,inactive
7,C[C@H]1CCCCO[C@@H](CN(C)C(=O)C2CCCCC2)[C@@H](C)CN([C@@H](C)CO)C(=O)c2cc(NC(=O)Nc3ccc(F)cc3)ccc2O1,active
8,COc1ccc2c3c([nH]c2c1)[C@H](CO)N(Cc1ccc(cc1)Cl)C[C@]13CN(CCc2ccccc2)C1,active
9,C[C@@H]1CCCCO[C@@H](CN(C)Cc2ccc(Cl)c(Cl)c2)[C@@H](C)CN([C@H](C)CO)C(=O)c2cc(NC(=O)Nc3ccc(C(F)(F)F)cc3)ccc2O1,inactive
10,C[C@H]1CN([C@@H](C)CO)C(=O)c2cccc(NS(=O)(=O)c3ccc(Cl)cc3)c2O[C@@H]1CN(C)Cc1ccc(C(F)(F)F)cc1,inactive
11,CC(COc1ccccc1)N(CCCl)Cc1ccccc1.Cl (stereo not drawn),inactive
12,[N-]=[N+]=NCCOCCNC(=O)CCCOc1ccc(CS(=O)c2nnc(-c3ccc(F)cc3)o2)nc1 (stereo not drawn),active
13,C[C@@H]1CN([C@@H](C)CO)S(=O)(=O)c2ccc(C#CC3CC3)cc2O[C@H]1CN(C)C(=O)C1CCCCC1,inactive
14,C[C@@H]1CN([C@@H](C)CO)C(=O)c2cccc(NS(C)(=O)=O)c2O[C@@H]1CN(C)C(=O)Nc1ccc(F)cc1,inactive
15,COCC(=O)Nc1ccc2c(c1)OC[C@@H](C)N(Cc1ccccc1F)C[C@H](C)[C@H](OC)CN(C)C2=O,inactive
16,Cc1oc(C(C)(C)C)cc1C(=O)Nc1ccc(C(C)C)cc1,inactive
17,C[C@@H]1CN([C@H](C)CO)C(=O)c2cc(NC(=O)Cc3cn(C)c4ccccc34)ccc2O[C@@H]1CN(C)S(C)(=O)=O,inactive
18,COc1ccc([Si](C)(C)[C@H]2[C@H](CCO)O[C@@]3(C(=O)N(Cc4ccc(N5C(=O)c6ccccc6Oc6ccccc65)cc4)c4ccccc43)[C@@H]2C)cc1,active
19,C[C@@H](CO)N1CC[C@H](CN(C)Cc2ccc(Oc3ccccc3)cc2)Oc2c(NC(=O)c3ccncc3)cccc2C1=O,inactive
20,C[C@@H]1CCCCO[C@H](CN(C)S(=O)(=O)c2ccccc2)[C@H](C)CN([C@@H](C)CO)C(=O)c2cc(NC(=O)Nc3ccc(C(F)(F)F)cc3)ccc2O1,active
21,CC(N)(Cc1ccc(O)c(O)c1)C(=O)O (stereo not drawn) [listing 1 of 2 here],active
22,Cc1nnc(N2CCC[C@]3(CN(C(=O)CO)CCO3)C2)o1,inactive
23,Clc1ccc(COC(Cn2ccnc2)c2ccc(Cl)cc2Cl)cc1.O=[N+]([O-])O (stereo not drawn),active
24,C=CCC[C@@H](Cc1ccc(F)cc1)C(=O)OC[C@H]1CCCN1C(=O)[C@H](CC=C)CC(=O)N(CCO)Cc1ccccc1,inactive
25,CCCNC(=O)Nc1ccc2c(c1)OC[C@H](C)N(C(=O)C1CCOCC1)C[C@@H](C)[C@@H](OC)CN(C)C2=O,inactive

row,Structure (SMILES),cytotoxicity call
1,OC[C@H]1O[C@@H](n2cnc3c(NCc4ccco4)ncnc32)[C@H](O)[C@@H]1O,active
2,C[C@H](CO)N1C[C@H](C)[C@H](CN(C)Cc2ccccc2F)Oc2cc(C#CC3CC3)ccc2S1(=O)=O,inactive
3,O=C(C[C@@H]1C=C[C@@H](NS(=O)(=O)c2ccccc2)[C@H](CO)O1)NCc1ccncn1,inactive
4,C[C@@H]1CCCCO[C@@H](CN(C)C(=O)Nc2ccccc2)[C@H](C)CN([C@H](C)CO)C(=O)c2cc(NC(=O)C3CCCCC3)ccc2O1,inactive
5,C[C@@H]1CN([C@H](C)CO)C(=O)Cc2cc(NC(=O)NC3CCCCC3)ccc2O[C@@H]1CN(C)Cc1ccc(Oc2ccccc2)cc1,active
6,C[C@@H]1CN([C@@H](C)CO)C(=O)c2cc(NS(=O)(=O)c3cccs3)ccc2O[C@@H](C)CCCCO[C@H]1CN(C)Cc1ccc2c(c1)OCO2,inactive
7,Cn1cc(CN2CCC3(CC2)CNC(=O)CO3)cn1,inactive
8,CC(N)(Cc1ccc(O)c(O)c1)C(=O)O (stereo not drawn) [listing 2 of 2 here],inactive
9,COc1ccc(CNC(=O)C[C@@H]2CC[C@@H]3[C@@H](COc4ccc(NC(=O)C5CC5)cc4C(=O)N3C)O2)cc1,inactive
10,CC(=O)Oc1ccc(C(c2ccc(OC(C)=O)cc2)c2ccccn2)cc1,inactive
11,COc1ccc(NC(=O)N(C)C[C@H]2Oc3cc(C#CCN(C)C)ccc3S(=O)(=O)N([C@@H](C)CO)C[C@@H]2C)cc1,inactive
12,O=C(C[C@@H]1C[C@H]2c3cc(NC(=O)Nc4ccc(C(F)(F)F)cc4)ccc3O[C@H]2[C@H](CO)O1)NCCc1ccccc1,inactive
13,COc1ccc(-c2cnc3c(c2)C(=O)N([C@@H](C)CO)C[C@H](C)[C@@H](CN(C)C(=O)C2CCOCC2)O3)cc1,inactive
14,Cc1cc(NC(=O)CSc2nnc[nH]2)no1,inactive
15,C[C@@H]1CCCCO[C@H](CN(C)Cc2ccc3c(c2)OCO3)[C@@H](C)CN([C@H](C)CO)C(=O)c2cc(NC(=O)Nc3cccc4ccccc34)ccc2O1,inactive
16,CC(C)NC(=O)Nc1ccc2c(c1)CC(=O)N([C@H](C)CO)C[C@H](C)[C@@H](CN(C)S(=O)(=O)c1ccc(Cl)cc1)O2,inactive
17,CN1C(=O)c2cc(NC(=O)Cc3cccs3)ccc2OC[C@@H]2O[C@H](CC(=O)NCc3ccc(-c4ccccc4)cc3)CC[C@@H]21,active
18,CC[C@@H](O)C[C@H]1CC[C@H]([C@@H](C)C(=O)O[C@@H](C)C[C@H]2CC[C@H]([C@@H](C)C(=O)O[C@@H](C)C[C@H]3CC[C@H]([C@@H](C)C(=O)O[C@@H](C)C[C@H]4CC[C@H]([C@@H](C)C(=O)O)O4)O3)O2)O1,active
19,COc1ccc(CN(C)C[C@@H]2OCCCC[C@H](C)Oc3ccc(NC(=O)Nc4ccc(OC)cc4)cc3C(=O)N([C@@H](C)CO)C[C@H]2C)cc1,active
20,C[C@@H]1CN([C@@H](C)CO)C(=O)c2ccccc2-c2ccccc2CO[C@@H]1CN(C)C(=O)Nc1ccc(-c2ccccc2)cc1,inactive
21,COc1ccc2c3c([nH]c2c1)[C@H](CO)N(C[C@]13CCN(CC1)Cc1cc(ccc1F)F)C(=O)Nc1ccc(cc1)F,inactive
22,Cc1ccc(S(=O)(=O)N2C[C@@H](O)COC[C@H]3O[C@H](CC(=O)NCc4ccc(Cl)c(Cl)c4)CC[C@@H]32)cc1,inactive
23,C[C@@H]1CN([C@H](C)CO)C(=O)c2cc(NS(=O)(=O)c3ccc(F)cc3)ccc2O[C@@H]1CN(C)CC1CC1,inactive
24,C[C@@H]1CN([C@@H](C)CO)C(=O)CCCn2cc(nn2)CO[C@@H]1CN(C)C(=O)Nc1cccc2ccccc12,inactive
25,N[C@H](C(=O)O)[C@H](O)c1ccc(O)c(O)c1,inactive

row,Structure (SMILES),cytotoxicity call
1,Cc1ccc(S(=O)(=O)N(C)C[C@H]2Oc3ccc(NC(=O)Nc4ccc(C(F)(F)F)cc4)cc3CC(=O)N([C@H](C)CO)C[C@H]2C)cc1,active
2,COc1cc(OC)c(NC(=O)Cn2c(=O)n(-c3ccc(CC(=O)NC[C@H]4CCCO4)cc3)c(=O)c3ccccc32)cc1Cl,inactive
3,C[C@H]1CN([C@@H](C)CO)C(=O)c2cccc(NS(=O)(=O)c3ccc(Cl)cc3)c2O[C@H]1CN(C)C(=O)Nc1ccc(C(F)(F)F)cc1,inactive
4,Cc1ccc(S(=O)(=O)N(C)C[C@H]2Oc3cc(C#Cc4ccncc4)ccc3S(=O)(=O)N([C@@H](C)CO)C[C@H]2C)cc1,active
5,C[C@H]1CN([C@@H](C)CO)C(=O)c2cccc(NC(=O)c3nc4ccccc4s3)c2O[C@@H]1CN(C)C(=O)Nc1ccc(F)cc1,inactive
6,Cc1noc(C)c1S(=O)(=O)Nc1ccc2c(c1)CC(=O)N([C@H](C)CO)C[C@@H](C)[C@H](CN(C)S(=O)(=O)c1ccc(F)cc1)O2,inactive
7,C[C@H]1CN([C@@H](C)CO)C(=O)c2cccc(NC(=O)c3nc4ccccc4s3)c2O[C@H]1CN(C)Cc1ccc(C(F)(F)F)cc1,inactive
8,CC(C)NC(=O)N(C)C[C@@H]1Oc2ccc(NC(=O)CCCN(C)C)cc2C(=O)N([C@H](C)CO)C[C@H]1C,inactive
9,C[C@H](CO)N1C[C@H](C)[C@H](CN(C)C(=O)Nc2ccc(F)cc2)OCCCC[C@H](C)Oc2ccc(NC(=O)Nc3ccc(C(F)(F)F)cc3)cc2C1=O,inactive
10,Cn1cccc1C(=O)NCc1cn2c(n1)CN(S(C)(=O)=O)CC2,inactive
11,C[C@H]1CCCCO[C@H](CN(C)Cc2ccc3c(c2)OCO3)[C@@H](C)CN([C@@H](C)CO)C(=O)c2cc(NC(=O)NC3CCCCC3)ccc2O1,inactive
12,Cc1noc(C)c1NC(=O)Nc1ccc2c(c1)C(=O)N([C@H](C)CO)C[C@H](C)[C@H](CN(C)S(=O)(=O)c1ccc(F)cc1)OCCCC[C@@H](C)O2,inactive
13,C[C@H]1CCCCO[C@H](CN(C)C(=O)Nc2ccc3c(c2)OCO3)[C@@H](C)CN([C@@H](C)CO)C(=O)c2cc(NC(=O)Nc3cccc4ccccc34)ccc2O1,inactive
14,COc1ccc(S(=O)(=O)N[C@H]2CC[C@H](CC(=O)N3CCN(c4ccccc4)CC3)O[C@@H]2CO)cc1,inactive
15,O=C1OCCC/C=C\[C@H]2O[C@@]34C=CCN(c5ccc6ccccc6c5)C(=O)[C@H]3N(CCCCCO)C(=O)[C@@H]4[C@@H]12,inactive
16,CN(C)C1C(O)=C(C(N)=O)C(=O)C2(O)C(O)=C3C(=O)c4c(O)cccc4C(C)(O)C3C(O)C12.Cl (stereo not drawn),inactive
17,O=C(c1ccc(S(=O)(=O)N2CCCCCC2)cc1)N(Cc1cccnc1)c1nc2c(F)cc(F)cc2s1,inactive
18,C[C@@H]1CCCCO[C@H](CN(C)Cc2ccc(C(=O)O)cc2)[C@H](C)CN([C@@H](C)CO)C(=O)c2cc(NC(=O)Nc3cccc4ccccc34)ccc2O1,inactive
19,CC(=O)N[C@H]1[C@H](O[C@H]2CC[C@]3(C)[C@H]4CC=C5[C@@H]6CC(C)(C)CC[C@]6(C(=O)O[C@H]6OC[C@@H](O)[C@@H](O)[C@@H]6O)[C@@H](O)C[C@@]5(C)[C@]4(C)CC[C@H]3C2(C)C)O[C@H](CO[C@H]2OC[C@@H](O)[C@@H](O[C@H]3OC[C@@H](O)[C@@H](O)[C@@H]3O)[C@@H]2O)[C@@H](O[C@@H]2O[C@@H](C)[C@H](O)[C@@H](O)[C@H]2O[C@@H]2O[C@@H](C)[C@H](O)[C@@H](O)[C@H]2O)[C@@H]1O,active
20,Cc1noc(C)c1S(=O)(=O)Nc1cccc2c1O[C@H](CN(C)Cc1ccc(C(=O)O)cc1)[C@@H](C)CN([C@H](C)CO)C2=O,inactive
21,COc1ccc(S(=O)(=O)Nc2ccc3c(c2)CC(=O)N([C@H](C)CO)C[C@@H](C)[C@@H](CN(C)C)O3)cc1,active
22,C=CCNC(=O)[C@H]1[C@@H]2C(=O)O[C@@H](c3ccccc3)[C@@H](c3ccccc3)N2[C@@H](c2ccc(OCCO)cc2)[C@]12C(=O)N(C(=O)OCCOC)c1ccc(C#CC3(O)CCCCCC3)cc12,inactive
23,Cc1ccc(S(=O)(=O)Nc2ccc3c(c2)C(=O)N([C@H](C)CO)C[C@@H](C)[C@@H](CN(C)C(=O)Cc2ccccc2)OCCCC[C@H](C)O3)cc1,inactive

# — the antibiotic and cytotoxicity screens of Wong et al. (2023)
